IL-1B inflam inh – blocks inflammasome-driven IL-1 beta release. AID 743279. THP-1 LPS/ATP IL-1B secretion, AlphaLISA, 16 h; stronger effect = lower value. 360,000 tested, 4.7% active. activity change, % at 57.5 µM; in the data active = activity change below about -50%; inconclusive = mostly about -30% to -49%; note: % is set by controls: 0 for no effect and ±100 for the full control effect
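Secreted IL-1B measured by AlphaLISA bead assay after 16 h compound exposure of THP-1 cells; compounds (final up to 57.5 uM) added 1 h before LPS (250 ng/mL) and ATP (1.25 mM) stimulation; lower signal means less secretion.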
DT40 TDP1 CPT – DT40-hTDP1 cell growth loss with CPT; Potency, µM (highest dose often 46.2 µM), inactives show at the highest dose activity change, negative = growth inhibition, hits mostly inhibitors; 420,000 tested, 12% active; chicken DT40 Tdp1-/-;hTDP1 cells + 20 nM CPT, ATP luminescence, 48 h; note: potency is the fitted concentration of half-maximal effect; % is set by controls: 0 for no effect and ±100 for the full control effect; nearly all actives have a fitted effect of over 55% in size
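Chicken DT40 Tdp1-/- cells stably complemented with human TDP1 were seeded at 400 cells/well in medium containing 20 nM camptothecin, exposed to pin-transferred compounds, and grown at 37 °C for at least 48 hr. Viability was read as ATP luminescence.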
TDP1 cell noCPT – qHTS for Inhibitors of human tyrosyl-DNA phosphodiesterase 1 (TDP1): qHTS in cells in absence of CPT; 420,000 tested, 15% active; Potency, µM (series often up to 46.2 µM), for inactives: at the top dose activity change, negative = growth inhibition, hits mostly inhibitors; DT40 Tdp1-/- hTDP1 cells, no CPT, ATP luminescence, 48 h; AID 686978, 2013; note: potency is the fitted concentration of half-maximal effect; % is set by controls: 0 for no effect and ±100 for the full control effect; nearly all actives have a fitted effect of over 55% in size
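No-CPT arm: Tdp1-/-;hTDP1 DT40 cells (400/well) plus compounds, incubated ≥48 hr at 37 °C. Readout CellTiter-Glo luminescence.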
TGFb inhibitor – inhibitors of TGF-b signaling; 410,000 tested, 1.2% active; Potency, µM (series often up to 46.1 µM), for the others: at the top dose activity, negative = inhibition, actives largely listed as inhibitors; HepG2 CAGA-GFP TGF-b/SMAD3 reporter, GFP fluorescence, 18 h; TGF-beta stimulated, 500 pg/mL final; note: potency is the fitted concentration of half-maximal effect; % is set by controls: 0 for no effect and ±100 for the full control effect; nearly all actives have a fitted effect of over 65% in size
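Read-out: total well GFP (ex488/em500-530) summed from mean per-cell fluorescence. Cells: HEPG2 CAGA-GFP, 1% FBS DMEM, 18 h at 37 degrees C with 500 pg/mL final TGF-beta. Unstimulated wells served as the full-inhibition control; stimulated DMSO wells = 0%.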
HepG2 viability – kills HepG2 cells in TGF-b inhibitor counter-screen | HepG2 CAGA-GFP viability, ATP luminescence, 18 h | Potency, µM (doses to about 46.1 µM), without a hit: at the top dose activity change, negative = cytotoxicity, most hits filed as cytotoxic | 410,000 tested, 0.76% active | AID 588856; note: potency is the fitted concentration of half-maximal effect
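HepG2 CAGA-GFP cells (1000/well, DMEM with 1% FBS) received compound, then TGF-beta at 500 pg/mL final, and were incubated 18 hours at 37 degrees C. Viability was read by CellTiter-Glo luminescence. Media-only wells were set as complete cell-killing and DMSO as no toxicity.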
TDP1 block – blocks human tyrosyl-DNA phosphodiesterase 1. 350,000 tested, 0.28% active. AID 485290. recombinant TDP1, AlphaScreen DNA substrate cleavage. Potency, µM (series often up to 130 µM), inactives show at the highest dose activity change, negative = inhibition, hits mostly inhibitors. Q9NUW8; note: potency is the fitted concentration of half-maximal effect; % is set by controls: 0 for no effect and ±100 for the full control effect; nearly all actives have a fitted effect of over 40% in size
Target sequence (Q9NUW8 whole entry, looked up): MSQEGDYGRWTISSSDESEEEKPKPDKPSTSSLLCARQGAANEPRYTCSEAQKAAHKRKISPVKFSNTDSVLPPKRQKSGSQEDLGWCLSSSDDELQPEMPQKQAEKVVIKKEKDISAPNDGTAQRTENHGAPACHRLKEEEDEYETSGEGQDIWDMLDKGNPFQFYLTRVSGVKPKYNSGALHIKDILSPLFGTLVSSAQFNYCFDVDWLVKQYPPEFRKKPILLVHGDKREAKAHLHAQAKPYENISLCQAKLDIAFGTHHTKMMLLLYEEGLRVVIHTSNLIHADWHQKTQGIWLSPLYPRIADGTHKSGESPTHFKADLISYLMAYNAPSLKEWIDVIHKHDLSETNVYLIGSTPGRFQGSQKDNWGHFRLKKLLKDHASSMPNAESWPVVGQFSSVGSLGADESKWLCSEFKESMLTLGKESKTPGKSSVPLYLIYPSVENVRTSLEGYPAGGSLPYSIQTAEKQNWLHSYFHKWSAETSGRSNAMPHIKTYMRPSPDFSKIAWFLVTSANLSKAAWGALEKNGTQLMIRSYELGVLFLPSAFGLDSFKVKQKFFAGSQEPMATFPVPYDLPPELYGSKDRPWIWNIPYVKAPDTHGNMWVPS
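Enzyme-compound mixtures sat 15 min at room temperature, followed by a 5 min reaction with 15 nM final substrate and 10 min with AlphaScreen beads. Recombinant human Tdp1 was used at 1 nM final.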
Active calls of the source: *; ? = inconclusive; / = no result shown; [ ] = dose if it differs, or a comment. Rows were chosen to be rich in hits. Some 18% of all compounds tested hit in one or more screens of this group. Unless noted, calls come from the whole dose curve; as a rule, active = well fitted curve in the direction sought with a large enough effect; inconclusive = small, poorly fitted or top-dose-only effect, or another doubt; inactive = no such curve, though single readings can be large; an effect the other way counts as inactive or inconclusive.

SMILES | IL-1B inflam inh | DT40 TDP1 CPT | TDP1 cell noCPT | TGFb inhibitor | HepG2 viability | TDP1 block
Cc1ccc(C(=O)/C=C/c2cn(CC(O)CN3CCOCC3)c3ccccc23)cc1 (centres undefined) | -82* | ? | ? | -3% | -4% | 2%
CC1CCc2c(cc(-c3ccccc3)n2-c2ccc(C(=O)NC(C)C)cc2)C1 (centres undefined) | / | ? | 21µM* | 7.9µM* | -1% | 4%
CCS(=O)(=O)c1cc([N+](=O)[O-])c(Sc2ccccc2NC(C)=O)s1 | -18 | 3.3µM* | 5.2µM* | -13% | -16% | 9%
C#CC1(O)CC[C@H]2[C@@H]3CCC4=CCCC[C@@H]4[C@H]3CC[C@@]21C (some centres undefined) | / | -26%[21.1 µM] | -18%[21.1 µM] | / | / | /
COCCn1c(=O)c(C)nc2cnc(OC)nc21 | / | 3% | 23% | / | / | /
Cc1cc(NC(=O)c2cc(-c3cccnc3)nc3c(C)c(C)ccc23)no1 | -18 | ? | 16µM* | 7% | -3% | -13%
O=C(c1csnn1)N1CCC2(CCCN(c3ccccc3)C2)CC1 | / | 11% | ? | / | / | /
O=C(Oc1ccc([N+](=O)[O-])cc1)c1cccnc1 | -4 | 4% | -20% | 8% | 4% | -3%
CC(C)(C)C(=O)NCCN1C(=O)S/C(=C\c2ccc([N+](=O)[O-])cc2)C1=O | -73* | ? | 23µM* | 1% | -35% | 3%
CCOC(=O)N1CCC(NC(=O)c2cc3c(=O)[nH]c4ccccc4c3n2C)CC1 | -17 | -2% | -27% | ? | -22% | 5%
Cc1cccc(C)c1OC(=O)CSc1nnc(-c2ccc3c(c2)OCO3)o1 | / | -21% | -18% | 57% | 21% | 9%
Cc1cc(C)c(NC(=O)Cn2c(=O)c3cccn3c3ccccc32)c(C)c1 | 10 | ? | -26% | 33% | -1% | -7%
O=C(COc1ccc(-n2cnnn2)cc1)Nc1ccc(F)c(F)c1 | -13 | -30% | -23% | 10% | 0% | 0%
Nc1ncccc1OCc1ccc(Br)cc1 | -10 | -27% | 18µM* | ? | 1% | 4%
COC(=O)c1cc(OC)c(OC)cc1NC(=S)N1CCOCC1 | -8 | -24% | -1% | 1% | -14% | /
CC(NC(=O)c1cc(F)ccc1F)c1nnc2n1CCN(Cc1ccccc1O)CC2 (centres undefined) | / | -16% | -27% | / | / | /
Nc1ccc(C=Cc2ccc(N)cc2)cc1 | -13 | 21µM* | 18µM* | 15% | -6% | /
Cc1cc(C#N)c2ccccc2n1 | 16 | 1% | -9% | 1% | 12% | -10%
CN(C)S(=O)(=O)N(CC(=O)Nc1ccc(C(F)(F)F)cc1)c1ccccc1 | / | -26% | ? | ? | -34% | -3%
Nc1ccc(/C=C2\C=Cc3ccccc32)cc1 | / | ? | ? | -8% | -23% | /
O=S1(=O)CCC(n2nccc2-c2ccccc2)C1 (centres undefined) | 16 | 8% | 3% | 0% | 14% | /
O=C(Nc1cccnc1)c1cc(-c2ccc(Br)cc2)nc2ccccc12 | -77* | ? | ? | ? | 5% | 5%
COc1ccc2nc(N3CCN(C(=O)c4ccc5ncsc5c4)CC3)sc2c1 | 31 | -26% | ? | -2% | 2% | 2%
Cc1ccc(C)c(NC(=O)CN2C(=O)c3ccccc3C2=O)c1 | / | 12% | -9% | 1% | 22% | /
CCOc1ccc(Cc2c(C)[nH]c3ccc(C(=O)O)cc3c2=S)cc1 | -8 | 11% | 4% | 0% | 10% | 3%
SMILES | IL-1B inflam inh | DT40 TDP1 CPT | TDP1 cell noCPT | TGFb inhibitor | HepG2 viability | TDP1 block
COc1ccc(S(=O)(=O)Nc2ccc3c(c2)n(C)c(=O)n3C)cc1OC | ? | 0% | ? | -6% | -30% | 8%[0.0935 µM]
O=C(Nc1ccc2oc(-c3ccccc3Cl)nc2c1)c1cncc(Br)c1 | -24 | 7.3µM* | 12µM* | -1% | -78% | 3%
CCc1c(C(=O)NCCc2cccc(C)c2)[nH]c(C)c1C(C)=O | -30 | 16µM* | 10µM* | -10% | -21% | /
CCNC(=S)NNC(=O)c1cc(C2CC2)nc2ccccc12 | -11 | ? | -16% | -18% | -2% | 10%
O=C(C1CC(=O)N(c2ccc(F)cc2)C1)N1CCCCCC1 (centres undefined) | 16 | -10% | -8% | 4% | -2% | 4%
CCC/C=C/c1ccc(CN2C(CC(C)C)C(=O)N(Cc3cn(CCOCOC)nn3)CCS2(=O)=O)cc1 (centres undefined) | -14 | -15% | -27% | 3% | -26% | /
O=C(NCCCSc1ccccc1)c1cccnc1 | 54 | -6% | 0% | 3% | 5% | 9%
O=C(N/N=C/c1ccc(-c2ccc(Cl)c(C(=O)O)c2)o1)c1cc2c(ccc3ccccc32)o1 | 2 | 23% | 22% | 0% | -16% | 1%
O=C(Nc1ccc(S(=O)(=O)N2CCCCC2)cc1)C1CC(=O)N(Cc2ccccc2)C1 (centres undefined) | 2 | -13% | -22% | 1% | 0% | -3%
O=C(NCc1ccc2c(c1)CCN2C(=O)c1ccc(Cl)cc1)c1cccc(F)c1 | / | 7% | 2% | -5% | 8% | 2%
COc1ccccc1-c1oc2ccccc2c1C#CC1(N)CCCCC1 | ? | 16µM* | 15µM* | ? | -101% | 0%
COc1cc2c(cc1OC)CN(C(=O)c1cccc(S(=O)(=O)N3CCc4ccccc43)c1)CC2 | ? | 21µM* | 16µM* | -26% | -21% | 2%
CSc1ccccc1C(=O)N1CCN(S(=O)(=O)c2sc(C(=O)O)c(C)c2C(=O)O)CC1 | 20 | 1% | -3% | -8% | -1% | -4%[56.1 µM]
Cc1cc(C)c(S(=O)(=O)N2CCN(C(=O)c3cc(=O)[nH]c4ccccc34)CC2)c(C)c1 | -13 | 15µM* | 16µM* | 3% | -16% | 2%

High-throughput results from PubChem.
